Reference: PubChem BioAssay AID761 (NMMLSC, 2007)
Among all 190,000 compounds or so, about 400 (0.21%) were called active. Roughly 2% stayed inconclusive and do not appear here. Shown is part of a subset that was picked to be rich in actives. Values without a mark were called inactive.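 How the source made its calls: active means percent activity GTP binding at least 20 points away from the 100% baseline, either down as inhibitor or up as activator; inconclusive means compound flagged as likely green fluorescent from well-wide comparison; inactive means the rest.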

Biological target: Cell division control protein 42 homolog (Homo sapiens) (UniProt P60953)
Assay: wildtype Cdc42 fluorescent GTP binding changes, either direction – biochemical, multiplex bead flow cytometry, Bodipy-GTP, primary screen (AID 761);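 further: median bead fluorescence of bound Bodipy-FL-GTP at 100 nM; 0% = excess unlabeled GTP control and 100% = no compound control; below 100% means less GTP binding so inhibitor and above means activator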
Conditions: GST-Cdc42 beads, at 10 µM, actives lie on both sides

Sequence of Cell division control protein 42 homolog (Homo sapiens) (P60953 whole entry, looked up): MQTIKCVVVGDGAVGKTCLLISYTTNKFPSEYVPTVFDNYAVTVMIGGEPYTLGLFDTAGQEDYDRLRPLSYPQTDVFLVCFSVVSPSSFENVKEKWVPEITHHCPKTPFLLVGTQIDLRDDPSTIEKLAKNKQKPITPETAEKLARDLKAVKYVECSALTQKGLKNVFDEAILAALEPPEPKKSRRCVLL

| Structure (SMILES) | percent activity (GTP binding) |
| --- | --- |
| COCCN(Cc1nc(-c2ccc(C(F)(F)F)cc2)no1)C(C)C | 94% |
| O=C(OCC1O[C@@H](OC(=O)c2cc(O)c(O)c(O)c2)[C@@H](OC(=O)c2cc(O)c(O)c(O)c2)[C@@H](OC(=O)c2cc(O)c(O)c(O)c2)[C@@H]1OC(=O)c1cc(O)c(O)c(O)c1)c1cc(O)c(O)c(O)c1 (stereo partly drawn) | 79% (active) |
| C=CCN(CC=C)S(=O)(=O)c1ccc(C(=O)Nc2nc3c(s2)CCc2ccccc2-3)cc1 | 138% [activator] (active) |
| O=C(c1ccc(OC2CCN(Cc3ccccn3)CC2)cc1)N1CCCCCC1 | 96% |
| CCOC(=O)c1ccccc1NC(=O)CSc1nc2ccccc2c(=O)[nH]1 | 92% |
| S=C(Nc1cccc(Br)c1)N1CCn2cccc2C1c1cccnc1 (stereo not drawn) | 96% |
| Cc1cc(N/N=C/c2ccccc2F)c2ccccc2n1 | 96% |
| CCOC(=O)N1CCN(CC(=O)Nc2ccc(F)cc2)CC1 | 96% |
| OCCC1CN(Cc2ccccc2-c2ccco2)CCN1Cc1ccsc1 (stereo not drawn) | 92% |
| Cc1ccccc1OCCOc1ccc([N+](=O)[O-])cc1/C=N/n1cnnc1 | 95% |
| NC(N)=Nc1nc2ccc(Br)cc2c(=O)[nH]1 | 93% |
| O=C(C1CCCO1)N1CCN(C(=S)NC2CC2)CC1 (stereo not drawn) | 98% |
| C=CCN(CC=C)S(=O)(=O)c1ccc(C(=O)Nc2sc3c(c2C(N)=O)CCCCC3)cc1 | 104% |
| Cc1ccc(NC(=S)NC(=O)c2ccc(-c3ccccc3)cc2)c(C)c1 | 99% |
| O=C(COC(=O)c1ccccc1)Nc1cccc(S(=O)(=O)N2CCOCC2)c1 | 96% |
| CCCCN(C(=O)COc1ccc(NC(C)=O)cc1)C1CCS(=O)(=O)C1 (stereo not drawn) | 96% |
| O=C(CCN1CCN(C/C=C/c2ccccc2)CC1)Nc1cccc(F)c1 | 98% |
| CC(C)(C)c1ccc(/C=C2\SC(=O)N=C2N)cc1 | 96% |
| COc1ccc(NC(=O)CSc2nnc(-c3ccccc3F)n2C2CC2)cc1S(N)(=O)=O | 97% |
| Cc1ccccc1CC1(CO)CCCN(C(=O)c2cc(-c3ccccc3)no2)C1 (stereo not drawn) | 98% |

| Structure (SMILES) | percent activity (GTP binding) |
| --- | --- |
| CCCCn1c(=O)c(C(C)=O)c(O)c2ccccc21 | 96% |
| S=C(NC1CCCCC1)NN1CCOCC1 | 99% |
| CCC1CCCCN1C(=O)CSc1nc2c(c(=O)n(C)c(=O)n2C)n1C (stereo not drawn) | 98% |
| Cc1cccc(C(=O)OC(C)CN2CCN(C)CC2)c1 (stereo not drawn) | 101% |
| CCCSc1nc2[nH]ncc2c(=O)[nH]1 | 100% |
| CCCC(C)C(=O)NCc1ccncc1 (stereo not drawn) | 98% |
| O=C(CCl)N(Cc1cccc([N+](=O)[O-])c1)c1cccc(Cl)c1 | 96% |
| Cc1cccc2cc(CN(Cc3cccs3)C(c3nnnn3C3CCCC3)C(C)C)c(=O)[nH]c12 (stereo not drawn) | 72% (active) |
| COCCN(CCOC)S(=O)(=O)c1ccc(C(=O)Nc2nc3c(s2)CCc2ccccc2-3)cc1 | 107% |
| CSc1nsc(SC)c1NC(=O)OC1CCCCC1 | 35% (active) |
| CC(=O)Nc1nc(N(C)C)nc(N(C)C)n1 | 97% |
| Cc1nc(S(=O)(=O)c2ccc(Br)cc2)nc2c1CCC2 | 94% |
| Cc1ccc(Cl)cc1NC(=O)COC(=O)CC(C)(C)C | 90% |
| O=C(O)/C=C/c1ccc(OCCCF)cc1 | 101% |
| CC1(C)C(c2cccs2)=[N+]([O-])C2(CCCCC2=O)N1O (stereo not drawn) | 99% |
| O=C(c1cccc([N+](=O)[O-])c1)N1CCN(C(=O)c2ccco2)CC1 | 94% |
| CCC1(CC)NC(=O)N(CC(=O)OCC(=O)NC(=O)c2ccccc2)C1=O | 101% |
| Cc1cc(C)cc(NC(=O)CSc2ccccc2)c1 | 91% |
| Cn1c(N)c(C(=O)COC(=O)/C=C/c2ccc(OC(F)F)cc2)c(=O)n(C)c1=O | 94% |
| COC(=O)C1=CN(Cc2ccc(OC)c(OC)c2)C=C(C(=O)OC)C1c1cccs1 | 99% |

| Structure (SMILES) | percent activity (GTP binding) |
| --- | --- |
| Cc1cc(C)cc(NC(=O)Cn2cnc3c(nnn3Cc3ccc(F)cc3)c2=O)c1 | 93% |
| Cc1cccc2cc(CN(Cc3ccc4c(c3)OCO4)Cc3nnnn3C3CCCC3)c(=O)[nH]c12 | 94% |
| CCN(CC)Cc1nc2sc(C)c(C)c2c(=O)[nH]1 | 94% |
| Cc1cccc(NC(=O)CSc2nc3[nH]ncc3c(=O)[nH]2)c1 | 97% |
| CC(=O)Nc1ccccc1NC(=O)c1cc(C)cc(C)c1 | 98% |
| CC(=O)c1ccccc1NC(=O)CC1(CC(=O)O)CCCCC1 | 95% |
| O=C(Cn1cnc([N+](=O)[O-])n1)NCCc1ccccc1 | 97% |
| COC(=O)c1c(NC(=O)CCCC(=O)O)sc2c1CCCCC2 | 97% |
| CCOc1cc(N2CCOCC2)c(OCC)cc1NC(=O)c1ccc(C)s1 | 94% |
| CCCCCCCNc1nc(Cl)nc(NCCO)n1 | 92% |
| CC(C)NC(=S)NN=C1CCCCCCCCCCC1 | 93% |
| NC(=O)COc1ccc(NC(=O)c2ccccc2-c2ccccc2)cc1 | 92% |
| COc1ccc(-c2nc3cnccn3c2NC(C)(C)CC(C)(C)C)cc1O | 101% |
| Cc1ccc(C(=O)OC(C)CN2CCOCC2)cc1 (stereo not drawn) | 99% |
| OC1CCCN(c2ncnc3c2nnn3Cc2c(F)cccc2Cl)C1 (stereo not drawn) | 94% |
| Cc1ccc(S(=O)(=O)NC(C(=O)N2CCOCCOCCOCCOCC2)c2ccccc2)cc1 (stereo not drawn) | 100% |
| COc1c(F)c(F)c(C(=O)O)c(Nc2ccccc2C)c1F | 100% |
| OCCC1CN(Cc2cccn2-c2nccs2)CCN1CCc1ccccc1 (stereo not drawn) | 95% |
